About 83,000 compounds went through this panel and 20% of them were active in at least one assay; those are over-represented in the sample as a whole.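 Activity criterion: percent growth below 10, measured after cells in 96-well plates were exposed to a single compound concentration for 48 hours.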 Unmarked numbers belong to inactive results. Active and inactive are the calls of the source.
Columns and labels:
Assay in all cases: NCI-60 one-dose screen, 48 h (100 = growth as untreated, 0 = no growth, -100 = all killed)
[1] = system: SR leukemia; settings: 10 µM
[2] = system: RPMI-8226 leukemia; settings: 10 µM
[3] = system: OVCAR-8 ovarian; settings: 10 µM
[4] = system: OVCAR-4 ovarian; settings: 10 µM
[5] = system: SK-OV-3 ovarian; settings: 10 µM
[6] = system: IGROV1 ovarian; settings: 10 µM
[7] = system: OVCAR-3 ovarian; settings: 10 µM
[8] = system: HS 578T breast; settings: 10 µM
[9] = system: NCI/ADR-RES ovarian; settings: 10 µM
[10] = system: T-47D breast; settings: 10 µM
[11] = system: SW-620 colon; settings: 10 µM
[12] = system: MCF7 breast; settings: 10 µM unless noted
[13] = system: HCT-116 colon; settings: 10 µM
[14] = system: HCC-2998 colon; settings: 10 µM
[15] = system: KM12 colon; settings: 10 µM
[16] = system: BT-549 breast; settings: 10 µM
[17] = system: MDA-MB-435 melanoma; settings: 10 µM
[18] = system: OVCAR-5 ovarian; settings: 10 µM

SMILES | growth [1] | growth [2] | growth [3] | growth [4] | growth [5] | growth [6] | growth [7] | growth [8] | growth [9] | growth [10] | growth [11] | growth [12] | growth [13] | growth [14] | growth [15] | growth [16] | growth [17] | growth [18] [%]
O=C1C=CC(=O)N1c1ccc(I)cc1Cl | 110% | 92.5% | 73.7% | 99.4% | 109% | 113% | 118% | 109% | 97.9% | 84.1% | 107% | 98.1% | 96.9% | 95.7% | 115% | – | – | –
Cc1ccc(C(=O)NC2c3ccccc3Oc3ccccc32)cc1 | 26.6% | 78.9% | 48.6% | 64.7% | 48.3% | 50.8% | 31.6% | 46.5% | 55% | 60.5% | 38.9% | 21.7% | – | 75.6% | 51.3% | 62.6% | 6.21% (active) | –
COC(=O)c1ccc(C(C)C)cc1 | 103% | 99.9% | 106% | 103% | 83.4% | 105% | 103% | 119% | 103% | 82.3% | 113% | 93.1% | 85.1% | 101% | 103% | 85.6% | 99.8% | –
CCCCCCCCCCCCCCCCC1CC(=O)OC1=O (configuration not stated) | 99.3% | 108% | 101% | 108% | 106% | 124% | 119% | 106% | 113% | 97.4% | 105% | 98.5% | – | – | 108% | – | 101% | –
O=C(c1ccc(Cl)cc1)c1ccccc1Cl | 95.9% | 82.8% | 89.6% | 97% | 96.3% | 87.9% | 118% | – | – | 74.7% | 121% | 95.7% | 87.9% | 92.6% | 119% | 91.7% | 106% | –
CCNc1nc2c(cnn2C)c(=O)[nH]1 | 92.3% | 99.8% | – | 109% | 96.2% | 84.5% | 109% | 92.5% | 108% | 92.5% | 97.9% | – | 99.2% | – | 108% | 102% | 106% | 103
N#CCc1ccc([N+](=O)[O-])cc1 | 105% | 109% | 89.5% | 111% | 101% | 135% | 117% | 98% | 106% | 98.6% | – | 89.8% | – | 101% | 109% | 102% | 114% | –
C/C(=N\NC(=O)c1ccccc1N)c1ccccc1O | 35.3% | 52.1% | 18.2% | 6.68% (active) | 58.3% | 36.3% | 12.4% | 97.8% | 26.7% | 25.2% | 31.6% | 5.19% (active) | 7.72% (active) | 67.5% | 46.3% | 72.2% | 57.8% | –
CC(=O)c1ccc(C(C)(C)C)cc1 | 90.6% | 95.5% | 98.3% | 93.5% | 101% | 96.7% | 103% | – | – | 98.2% | 110% | 94.5% | 97.5% | 96.2% | 102% | 102% | 106% | –
CCCCCCCCCCC(C)Br (configuration not stated) | 93.8% | 101% | 108% | 109% | 98.3% | 106% | 108% | 116% | 105% | 99.2% | 106% | 98.4% | 100% | 91% | 107% | 105% | 99.6% | –
CCC/C=C(/C(C)=O)C(=O)OCC | 160% | 104% | 91.8% | 89.8% | 117% | 126% | 119% | 114% | 107% | 107% | 106% | 114% | 109% | 7.66% (active) | 102% | 112% | 108% | –
CC(=O)Oc1ccc(Br)cc1C(=O)O | 99.1% | 99.5% | 104% | 104% | 98.2% | 98.4% | 111% | – | – | 97.6% | 107% | 94.3% | 95.4% | 100% | 115% | 97.7% | 104% | –
Oc1ccc2c(c1)OCC1(O)Cc3cc(O)c(O)cc3C21 (configuration not stated) | 78.4% | 62.5% | – | 38.2% | 193% | 75.3% | 93.7% | 102% | 91.7% | 168% | 95% | 103% | 84.1% | 64.8% | 96.5% | 88.9% | 92.3% | 96.3
O=C(CN1CCNCC1)N1CCOCC1 | 82.6% | 99.3% | 91.9% | 110% | 110% | 115% | 122% | 102% | 107% | 102% | 108% | 97.8% | 103% | 108% | 108% | – | 109% | –
Cc1cc(C(O)(c2ccc(Nc3ccccc3)cc2)c2ccc(Nc3ccc(S(=O)(=O)O)cc3)cc2)ccc1N (configuration not stated) | 7.14% (active) | -28.8% (active) | 6.11% (active) | -5.82% (active) | 31.3% | 5.51% (active) | -29.1% (active) | 1.91% (active) | 18.8% | -5.86% (active) | -32.6% (active) | -3.23% (active) | 6.56% (active) | -20.5% (active) | 4.39% (active) | 22.6% | -67.4% (active) | –
Cc1cc(C)c(N)c(S(=O)(=O)O)c1 | 81.4% | 92.4% | 104% | 98.9% | 94.6% | 108% | 113% | – | – | 93.2% | 111% | 92.1% | 93.6% | 91.2% | 115% | – | 98.9% | –
COc1cc(OC)c2ccc(=O)oc2c1 | 125% | 116% | 103% | 107% | 112% | 130% | 110% | 97.1% | 105% | – | 101% | 100% | 109% | 94.8% | 98.9% | 111% | 107% | –
O=C(CCl)Nc1ccc2c(c1)C(=O)c1ccc(NC(=O)CCl)cc1C2=O | -27.1% (active) | -40.3% (active) | -23% (active) | -43% (active) | -9.68% (active) | -62.1% (active) | -93.2% (active) | 6.19% (active) | -53.8% (active) | -48.7% (active) | -61.7% (active) | -60.7% (active) | -79.8% (active) | -77.8% (active) | -72.2% (active) | -91% (active) | -71.6% (active) | –
CC(=O)OCCC(C)CCC=C(C)C (configuration not stated) | 108% | 95% | 102% | 107% | 111% | 112% | 121% | 104% | 107% | 98.8% | 95.4% | 101% | 100% | 102% | 102% | – | 102% | –
Cn1cnc2nc(Cl)nc(Cl)c21 | 27.9% | 23.4% | 24.3% | 42.4% | 61.2% | 30.3% | -27.8% (active) | 72.4% | 27.1% | 56.7% | 22.2% | 16.7% | 3.41% (active) | – | -40.8% (active) | -28.5% (active) | -20.5% (active) | –

From PubChem BioAssay (NCI)
